The full ranking holds about 39,000 sequences; the median of “fluorescence intensity (a.u.)” is about 4,300, and the highest 2% start at about 39,000. The sample holds the highest values, similar sequences and a random draw of the others, so the mix is not that of the screen.

The target in the assay is T1, OsSMF1 (Oryza sativa, UniProt Q6ZLB0 1-436).
T1 sequence: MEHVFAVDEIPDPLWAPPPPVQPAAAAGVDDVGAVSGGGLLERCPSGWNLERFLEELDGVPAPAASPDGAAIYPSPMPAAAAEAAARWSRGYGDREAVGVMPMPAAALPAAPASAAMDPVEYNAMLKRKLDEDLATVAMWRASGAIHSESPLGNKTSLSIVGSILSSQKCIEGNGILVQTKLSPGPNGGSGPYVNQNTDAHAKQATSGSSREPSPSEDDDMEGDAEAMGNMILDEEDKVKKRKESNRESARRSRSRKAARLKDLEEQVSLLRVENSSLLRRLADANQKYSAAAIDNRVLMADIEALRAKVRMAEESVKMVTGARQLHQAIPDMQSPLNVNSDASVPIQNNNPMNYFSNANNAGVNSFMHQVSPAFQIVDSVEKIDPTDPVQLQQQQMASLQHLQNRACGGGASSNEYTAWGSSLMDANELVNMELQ
Nature of the assay: protein-binding microarray (RPBM); PBS, 2% BSA, 51.3 ng/ul salmon testes DNA, 50 uM zinc acetate, 200 nM TF, 25 C, 1 h; high values mean tight binding. The following applies: protein: recombinant; tags: N-terminal polyhistidine and DsRed monomer fusion (pET32a); chain copies: 2; label: CyDye5-dUTP incorporated in the synthesized complementary strand; 3' TTTTT single-stranded linker to array surface; dsDNA, one strand shown. Summed up:
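For the binding signal, per-feature fluorescence intensity was read in arbitrary units on an Axon 4000B scanner. Before scanning, a 2% BSA-blocked custom Agilent array made double-stranded with Cy5-dUTP was washed after 1 h at 25 °C with 200 nM protein and 50 µM zinc acetate. The proteins were Ni–NTA-purified transcription factors with N-terminal polyhistidine and DsRed fusions, expressed in E. coli BL21-CodonPlus.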
As to “GCCGAGAAGGCATCAACGGCACTGGCGAGGCCCTCTCAGCCGGAGTCACCTAGTGCAG”, the binding signal is 39600 fluorescence intensity (a.u.).
For the sequence “GTTACGACAAGTGCCACAAACCAGCAGAAGCAAAGGTAGACGGAGTCACCTAGTGCAG”, the binding signal is 47900 fluorescence intensity (a.u.).
“TTTGAATCAAAGGAATGGATCTTATGGAATCCTATAAAATCGGAGTCACCTAGTGCAG”: the binding signal was 40400 fluorescence intensity (a.u.).
Under “GAGAAAGGAACAACTACAAAAGACACACATATATACTATGCGGAGTCACCTAGTGCAG” stands 39400 fluorescence intensity (a.u.).
The value for “TTATTAGCAACCACCGTCACATATAAATTAATATGTGCCGCGGAGTCACCTAGTGCAG” was 3710 fluorescence intensity (a.u.); that for “ACACGGATCGAACCCCTCCTCCCCGCCACGTCACCGATCCCGGAGTCACCTAGTGCAG” was 38700 fluorescence intensity (a.u.).
Under “TCCATACATTATTGACGTAATCATAAATATACATCCATGTCGGAGTCACCTAGTGCAG” stands 3360 fluorescence intensity (a.u.).
As to “TGAACCTCGAAGATGCAAATATGTAGTAGTACGTAGGTCCCGGAGTCACCTAGTGCAG”, the binding signal is 3310 fluorescence intensity (a.u.).
Under “GATCAAATTGCCACGTAAGCGCCACGTCAATGCCATGTCACGGAGTCACCTAGTGCAG” stands 48000 fluorescence intensity (a.u.); under “TCATTGGTATCTCAATGACATGTAGGACCTACATGAGTCACGGAGTCACCTAGTGCAG”, 8190 fluorescence intensity (a.u.); under “CGAGTGCCACGCGTGCGCCCACCGCCACGTCACCGATCCCCGGAGTCACCTAGTGCAG”, 53800 fluorescence intensity (a.u.).
The value for “CACCACCCTAAATGGAATAAGAAAATTCTTATTTGTGAATCGGAGTCACCTAGTGCAG” was 3440 fluorescence intensity (a.u.).
Under “ATTGTTGACACTATGACTTTCTTACTTTGACCGCAATTTTCGGAGTCACCTAGTGCAG” stands 3720 fluorescence intensity (a.u.); under “CACCGCTACCTACGTTGTCGCCACCCACGTCAATAATCCTCGGAGTCACCTAGTGCAG”, 6310 fluorescence intensity (a.u.).
In the case of “CAATTCCGACGAAATCCGGTCGGATTTCACGAAATTTCGACGGAGTCACCTAGTGCAG”, the binding signal is 20600 fluorescence intensity (a.u.).
As to “TAGGCAAATTACATGGCATGTGCCACGTCGTTGTTGCACCCGGAGTCACCTAGTGCAG”, the binding signal was 16500 fluorescence intensity (a.u.).
Under “ACATCCTATCCCGTGCATTGAATCAGCATTGTACAGCAAACGGAGTCACCTAGTGCAG” stands 3370 fluorescence intensity (a.u.); under “CCCAAAGCTGACGTACAGCACCGACCCGGTCGGCTGCTCGCGGAGTCACCTAGTGCAG”, 4200 fluorescence intensity (a.u.).
The value for “CCCTACGTGCACACATCCAGCTCCATTATATAGCCATTTTCGGAGTCACCTAGTGCAG” was 54800 fluorescence intensity (a.u.); that for “ATGTATTTTATGACAACAGAGTAAACAATGTGATATACATCGGAGTCACCTAGTGCAG” was 3220 fluorescence intensity (a.u.).
Regarding “CATCTATCATATAACAACAACACAATGACACAACACTGGACGGAGTCACCTAGTGCAG”, the binding signal was 4510 fluorescence intensity (a.u.).
Under “CTCCATTTTCTCCGGTTTTCGCCGCAGAGTAGGAGCTGAACGGAGTCACCTAGTGCAG” stands 21400 fluorescence intensity (a.u.); under “GCCATCTGACAACCAGTAAATGTACTGTCCACCGGGCCAACGGAGTCACCTAGTGCAG”, 6470 fluorescence intensity (a.u.).
Under “GGCCCCGTCGACGCTGTGCACCAAACACAATAAAGACATGCGGAGTCACCTAGTGCAG” stands 3430 fluorescence intensity (a.u.); under “TCCAGCTCTGAATTTCACTCTGCATGCATAAGTTGCAGGACGGAGTCACCTAGTGCAG”, 48100 fluorescence intensity (a.u.).
The value for “ATATATTGACAAGGCAATGACATAGATAGCTAGACATATCCGGAGTCACCTAGTGCAG” was 3190 fluorescence intensity (a.u.).
As to “GGTGACAATTGTCATTTGCTCAGCAACTAACATTACTAAACGGAGTCACCTAGTGCAG”, the binding signal was 18200 fluorescence intensity (a.u.).
Under “CAAATGTTCTTTTGACGTATATGACCACATATTTGCAGTACGGAGTCACCTAGTGCAG” stands 3520 fluorescence intensity (a.u.); under “GCCGATCCCCGAGGAGGGCGGCGACGTGGAAGGGGAGGGCCGGAGTCACCTAGTGCAG”, 4090 fluorescence intensity (a.u.); under “TCCCCAAGTCAGTCAATGCCATCACTGTCATCTGCTCTCACGGAGTCACCTAGTGCAG”, 3200 fluorescence intensity (a.u.).
Take “GGGCGCACCTACAGCACCAAGTGTAACCAGAGCTTACACACGGAGTCACCTAGTGCAG”: the binding signal is 3420 fluorescence intensity (a.u.).
Take “CCACGTGTCAGCATTGCCACATCAGCTTCCTCTCTCTTTTCGGAGTCACCTAGTGCAG”: the binding signal is 24100 fluorescence intensity (a.u.).
Under “TTTTAATCCGAGTTTCAGACCACGATGGCCATTTGTTTCGCGGAGTCACCTAGTGCAG” stands 3460 fluorescence intensity (a.u.); under “GCCCGTGCCAGGGCTGCTACCTCGGCACACTGGCCGGCACCGGAGTCACCTAGTGCAG”, 3350 fluorescence intensity (a.u.).
Under “GTTTGGGGTTTCTTTCCTGCCTCGTGAGCTGACGCCGGTGCGGAGTCACCTAGTGCAG” stands 4080 fluorescence intensity (a.u.); under “GACGGGCGGCGGTGGGGCTGACGCGGGCGACGGAGGGGCTCGGAGTCACCTAGTGCAG”, 6720 fluorescence intensity (a.u.); under “ACCTTCAAATGCAATTTTACAATGGATTTACCTCAAGCTACGGAGTCACCTAGTGCAG”, 19200 fluorescence intensity (a.u.).
Take “AGATTTGTGCTCTGACCCACTTCACTCACTTAGTCTCTAGCGGAGTCACCTAGTGCAG”: the binding signal was 3630 fluorescence intensity (a.u.).
Under “CGCCCACCTATCTTACCACTGACACATTGGCCCCACCACCCGGAGTCACCTAGTGCAG” stands 4120 fluorescence intensity (a.u.); under “CGCACACATGAGCTCATGATGTGAACGTGATGATGGTGCGCGGAGTCACCTAGTGCAG”, 48500 fluorescence intensity (a.u.).
Regarding “GATGCAAAGAGAGCTACTAGCTGAGTTGGATGGAATTAACCGGAGTCACCTAGTGCAG”, the binding signal was 5550 fluorescence intensity (a.u.).
Under “CCCGGGCCTCGCCGCGCCGCGCCACGCCACGCCTCCGCCCCGGAGTCACCTAGTGCAG” stands 7580 fluorescence intensity (a.u.).

Source of the values: paper PMC7819943, “Rice protein-binding microarrays: a tool to detect cis-acting elements near promoter regions in rice”.
